{"source": "PubChem BioAssay (EPA / NIEHS)", "note": "“And” between values parts separate entries of the source, which are not always exact repeats. Equal values may be shown once. The source made the active and inactive calls. The calls were made as follows: active = hit-call score of the fitted dose curve at least 0.9, where 1 is the maximum; inactive = score below 0.9."}
{"assay": "BSK_MyoF_SRB: Viability Assessment in the BioMAP Diversity Plus: MyoF Assay (AID 2284267)", "conditions": "primary human lung fibroblasts", "method": "BSK_MyoF is a cell-based, multiplexed-readout assay that uses lung fibroblasts, […], with measurements taken at 24 hours after chemical dosing in a microplate: 96-well plate.BSK_MyoF_SRB is an assay component measured in the BSK_MyoF assay. It measures 0.1% sulforhodamine related to cell death using Sulforhodamine staining technology.Data from the assay component BSK_MyoF_SRB was analyzed at the endpoint, BSK_MyoF_SRB, in the positive analysis fitting direction relative to DMSO as the negative control and baseline of activity. Using a type of viability reporter, gain or loss-of-signal activity can be used to understand protein changes. To generalize the intended target to other relatable targets, this assay endpoint is annotated to the 'cell morphology' intended target family, where the subfamily is 'cell conformation'.\nThe levels of cell surface (or secreted, indicated by the prefix \"s\") biomarker endpoints were measured by ELISA. Overt cytotoxicity to cells in confluent adherent cultures (all systems other than the BT system) was assessed by measuring total protein levels using sulforhodamine B (SRB) staining in parallel cultures at the time of biomarker measurements, indicated as SRB endpoints. For proliferation assays for adherent cell types, individual cell types are cultured at sub-confluence and relative cell numbers quantified by SRB staining at time points optimized for each system (48 h: 3C and CASM3C systems; 72 h: BT and HDF3CGF systems; 96 h: SAg system). SRB was performed by staining cells with 0.1% SRB after fixation with 10% TCA and reading wells at 560 nm.Viability and proliferation of PBMC (T cells) was quantified by Alamar Blue reduction for the SAg and BT systems. For PBMC viability (referred to as PBMC Cytotoxicity within the assay endpoint names), cells were plated (75,000/well in a 96-well plate) and then chemical samples added for 1 h before addition of activators, SEB and TSST-1 (20 ng/mL final concentration each). Cells were incubated for 90 h. Then, Alamar Blue (20 uL/well) (Invitrogen, Cat DAL1100) was added for 6 h, and the plates were read with a fluorescence microplate reader at 546/580 nm (excitation/emission). For PBMC proliferation, cells were plated and activated as above but incubated for only 16 h prior to addition of Alamar Blue. Plates were read after 6 h."}
{"smiles": "CC1=NN(c2ccccc2)C(=O)C1", "outcome": "inactive"}
{"smiles": "COC1=CC(=O)C[C@@H](C)[C@]12Oc1c(Cl)c(OC)cc(OC)c1C2=O", "outcome": "inactive"}
{"smiles": "C=CC(C)(CCC=C(C)C)OC(C)=O", "note": "(configuration not stated)", "outcome": "inactive"}
{"smiles": "CC(C)(C)c1ccc(O)c(O)c1", "AC50": "33.5 µM (active)"}
{"smiles": "O=C(O)CCC(F)(F)C(F)(F)C(F)(F)C(F)(F)C(F)(F)C(F)(F)F", "outcome": "inactive"}
{"smiles": "O=C(NO)c1ccccc1", "outcome": "inactive"}
{"smiles": "O=C1c2ccc(O)c(O)c2C(=O)c2c(O)ccc(O)c21", "outcome": "inactive"}
{"smiles": "Oc1cc2ccccc2cc1O", "outcome": "inactive"}
{"smiles": "CN(Cc1cnc2nc(N)nc(N)c2n1)c1ccc(C(=O)N[C@@H](CCC(=O)O)C(=O)O)cc1", "outcome": "inactive"}
{"smiles": "O=C(O)CCC(F)(F)C(F)(F)C(F)(F)C(F)(F)C(F)(F)F", "outcome": "inactive"}
{"smiles": "O=S(=O)(O)C(F)(F)C(F)(F)C(F)(F)C(F)(F)C(F)(F)C(F)(F)C(F)(F)C(F)(F)C(F)(F)C(F)(F)F", "outcome": "inactive"}
{"smiles": "CC[N+](CC)(CC)Cc1ccccc1", "outcome": "inactive"}
{"smiles": "O=C(O)C(F)(F)OC(F)(F)C(F)(F)OC(F)(F)C(F)(F)OC(F)(F)C(F)(F)C(F)(F)C(F)(F)F", "AC50": "13 µM (active) and 9.16 µM (active)"}
{"smiles": "NC(=NCCCCCCN=C(N)/N=C(\\N)Nc1ccc(Cl)cc1)/N=C(\\N)Nc1ccc(Cl)cc1", "AC50": "4.76 µM (active)"}
{"smiles": "COc1cccc(O)c1", "outcome": "inactive"}
{"smiles": "COc1cc(OC)nc(NC(=O)NS(=O)(=O)Nc2ccccc2C(=O)N(C)C)n1", "outcome": "inactive"}
{"smiles": "O=C(CC(=O)C(F)(F)C(F)(F)C(F)(F)F)c1cccs1", "outcome": "inactive"}
{"smiles": "CCCCC(CC)C(=O)OCCOCCOCCOCCOC(=O)C(CC)CCCC", "note": "(configuration not stated)", "outcome": "inactive"}
{"smiles": "O=C(NCc1ncc(C(F)(F)F)cc1Cl)c1c(Cl)cccc1Cl", "outcome": "inactive"}
{"smiles": "CCCCCCCCCCCCCCCCCC[N+](C)(C)Cc1ccccc1", "AC50": "2.65 µM (active)"}
{"smiles": "CN(C)c1ccc(C(=C2C=CC(=[N+](C)C)C=C2)c2ccccc2)cc1", "AC50": "0.485 µM (active)"}
{"smiles": "O=C1OC2(c3ccccc31)c1cc(I)c(O)c(I)c1Oc1c2cc(I)c(O)c1I", "outcome": "inactive"}
{"smiles": "C[C@]12CC[C@@H]3c4ccc(O)cc4CC[C@H]3[C@@H]1C[C@@H](O)[C@@H]2O", "outcome": "inactive"}
{"smiles": "O=P(O)(O)CCC(F)(F)C(F)(F)C(F)(F)C(F)(F)C(F)(F)C(F)(F)C(F)(F)C(F)(F)F", "outcome": "inactive"}
{"smiles": "OCCN1CN(CCO)CN(CCO)C1", "outcome": "inactive"}
{"smiles": "C=CC(=O)OCCC(F)(F)C(F)(F)C(F)(F)C(F)(F)C(F)(F)C(F)(F)C(F)(F)C(F)(F)F", "outcome": "inactive"}
{"smiles": "CCCCCc1ccc(O)cc1", "AC50": "28.7 µM (active)"}
{"smiles": "Cc1ccc(C(=O)c2ccccc2)cc1", "outcome": "inactive"}
{"smiles": "Cc1cccc2c1ccc1ccccc12", "outcome": "inactive"}
{"smiles": "COCN(COC)c1nc(N(COC)COC)nc(N(COC)COC)n1", "outcome": "inactive"}
{"smiles": "C=COC(=O)C(C)(C)CCCCCC", "AC50": "30.9 µM (active)"}
{"smiles": "OCC(F)(F)C(F)(F)C(F)(F)C(F)(F)C(F)(F)C(F)(F)C(F)(F)C(F)(F)C(F)(F)C(F)(F)C(F)(F)F", "outcome": "inactive"}
{"smiles": "C=CC(=C)CC/C=C(\\C)CCC=C(C)C", "outcome": "inactive"}
{"smiles": "O=P(O)(O)CCC(F)(F)C(F)(F)C(F)(F)C(F)(F)C(F)(F)C(F)(F)F", "outcome": "inactive"}
{"smiles": "CN(CCO)S(=O)(=O)C(F)(F)C(F)(F)C(F)(F)C(F)(F)C(F)(F)C(F)(F)C(F)(F)C(F)(F)F", "outcome": "inactive"}
{"smiles": "CCOC(=O)CN[C@@H](C(=O)N1CC[C@H]1C(=O)NCc1ccc(/C(N)=N/O)cc1)C1CCCCC1", "outcome": "inactive"}
{"smiles": "Cc1ccc(N=Nc2c(O)ccc3ccccc23)c(C)c1", "outcome": "inactive"}
